Measured potencies and affinities stand elsewhere.
How the values were obtained:
[1] = test system: Klebsiella pneumoniae; conditions: Concentration 20 uM; ASSAY_TEST Inhibition of Bacterial Growth; detection method Absorption (OD600); MEDIA CAMHB; plate type 384well; NBS; CORNING #3640; time 18 hr
[2] = test system: Candida albicans; conditions: 20 µM
[3] = test system: Cryptococcus neoformans; conditions: Concentration 20 uM; ASSAY_TEST Inhibition of Fungal Growth; detection method Resazurin; Absorption (OD600-OD570); plate type 384well; NBS; CORNING #3640

Row | SMILES | Inhibition [1] | Inhibition [2] | Inhibition [3]
1 | COc1cc(N)c(Cl)cc1C(=O)NC1CN2CCC1CC2.Cl.O (configuration not stated) [ZACOPRIDE HYDROCHLORIDE] | -4% | 5.47% | 0.38%
2 | C[N+]1(C)CCN(c2ccccc2)CC1.[I-] [DIMETHYLPHENYLPIPERAZINIUM IODIDE] | 19.04% | 2.58% | -7.47%
3 | CN(C)CCOc1ccc(/C(=C(/CCCl)c2ccccc2)c2ccccc2)cc1.O=C(O)CC(O)(CC(=O)O)C(=O)O [TOREMIFENE CITRATE] | 8.47% | 1.73% | -7.47%
4 | CN(C)CCc1c[nH]c2ccc(C[C@H]3COC(=O)N3)cc12 [ZOLMITRIPTAN] | 7.51% | 2.65% | 0.25%
5 | Cl.O=C1CC2(CCCC2)CC(=O)N1CCCCN1CCN(c2ncccn2)CC1 [BUSPIRONE HYDROCHLORIDE] | 10.99% | 5.32% | -4.43%
6 | CC(=O)OC1C([N+]2(C)CCCCC2)C[C@H]2C3CC[C@H]4C[C@H](OC(C)=O)C([N+]5(C)CCCCC5)CC4(C)[C@H]3CCC12C.[Br-].[Br-] (some centres not stated) | 10.46% | -0.59% | -9.01%
7 | c1ccc2c3c([nH]c2c1)CNCC3 [TRYPTOLINE] | 13.54% | 3.92% | -5.61%
8 | CS(=O)(=O)O.O=C(O[C@@H]1C[C@@H]2C[C@H]3C[C@H](C1)N2CC3=O)c1c[nH]c2ccccc12 | 8.46% | 2.39% | 1.75%
9 | C[C@]12CC(C=O)=C(O)C[C@@H]1CC[C@@H]1[C@@H]2CC[C@@]2(C)[C@H]1CC[C@]2(C)O | 6.07% | 6.85% | 3.15%
10 | O=C(O[C@@H]1Cc2c(O)cc(O)cc2O[C@@H]1c1cc(O)c(O)c(O)c1)c1cc(O)c(O)c(O)c1 [EPIGALOCATECHIN GALLATE] | 17.83% | 3.47% | -2.04%
11 | CC(=O)[C@H]1CC[C@H]2[C@@H]3CCC4=CC(=O)CC[C@]4(C)[C@H]3CC[C@]12C [PROGESTERONE] | 23.48% | 11.4% | -1.48%
12 | Cl.FC(F)(F)c1cccc(N2CCNCC2)c1 [N- (3-TRIFLUOROMETHYLPHENYL)PIPERAZINE HYDROCHLORIDE (TFMPP)] | 6.51% | 4.36% | -3.92%
13 | C=C1C[C@@H]2[C@H](CC[C@]3(C)C(=O)CC[C@@H]23)[C@@]2(C)C=CC(=O)C=C12 [EXEMESTANE] | 6.02% | 5.81% | -8.06%
14 | NC1=NC(=O)C(c2ccccc2)O1 (configuration not stated) [PEMOLINE] | 13.09% | 1.75% | -5.45%
15 | CNC(=O)Oc1ccc2c(c1)[C@]1(C)CCN(C)C1N2C.CNC(=O)Oc1ccc2c(c1)[C@]1(C)CCN(C)C1N2C.O=S(=O)(O)O (some centres not stated) | 13.28% | 2.24% | -6.96%
16 | Oc1ncnc2[nH]ncc12 [ALLOPURINOL] | 15.5% | 2.36% | -1.92%
17 | Br.CN1[C@@H]2CC(OC(=O)[C@H](CO)c3ccccc3)C[C@H]1[C@@H]1O[C@@H]12.O.O.O (some centres not stated) | 13.1% | 2.39% | -4.17%
18 | O=C1Nc2ccc(Cl)cc2C(c2ccccc2Cl)=NC1O (configuration not stated) [LORAZEPAM] | -5.27% | 5.15% | -2.1%
19 | NC(=O)C[S+]([O-])C(c1ccccc1)c1ccccc1 (configuration not stated) [MODAFINIL] | 7.6% | 2.96% | -0.59%
20 | c1cncc([C@@H]2CCCN2)c1 [NORNICOTINE] | 9.44% | 3.55% | -7.65%
21 | Cc1c(O)c(=O)ccn1C [DEFERIPRONE] | 3.55% | 4.97% | -5.92%
22 | CNC1=Nc2ccc(Cl)cc2C(c2ccccc2)=[N+]([O-])C1 [CHLORDIAZEPOXIDE] | 19.46% | 2.53% | -9.21%
23 | CS(=O)(=O)Nc1ccc(Cc2noc(-c3ccc4[nH]cc(CCN)c4c3)n2)cc1.O.O | 11.61% | 2.75% | -39.59%
24 | COc1cc(-c2ccc(=O)[nH]n2)ccc1OC(F)F [ZARDAVERINE] | 6.98% | 1.79% | 1.74%
25 | C[C@]12CC[C@H](O)CC1=CC[C@@H]1[C@@H]2CC[C@]2(C)C(=O)CC[C@@H]12 [PRASTERONE] | 10.09% | 14.5% | 2.55%
26 | C[C@H](CCC(=O)O)[C@H]1CC[C@H]2[C@@H]3[C@@H](O)C[C@@H]4C[C@H](O)CC[C@]4(C)[C@H]3CC[C@]12C [URSODIOL] | 5.07% | 3.21% | -2.96%
27 | Cl.NCCc1ccc(O)c(O)c1 [DOPAMINE HYDROCHLORIDE] | 13.84% | -0.19% | -1.49%

Row | SMILES | Inhibition [1] | Inhibition [2] | Inhibition [3]
28 | C[N+]1(C)CCCC(OC(=O)C(O)(c2ccccc2)c2ccccc2)C1.[Br-] (configuration not stated) [MEPENZOLATE BROMIDE] | 9.6% | 4.42% | -1.1%
29 | C=C(C)[C@@H]1[C@H]2OC(=O)[C@@H]1[C@]1(O)C[C@H]3O[C@]34C(=O)O[C@H]2[C@]14C.CC(C)(O)[C@@H]1[C@H]2OC(=O)[C@@H]1[C@]1(O)C[C@H]3O[C@]34C(=O)O[C@H]2[C@]14C | 10.94% | 2.79% | -5.47%
30 | CN1[C@@H]2CC[C@H]1CC(OC(=O)C(CO)c1ccccc1)C2 (some centres not stated) | 9.61% | 0.86% | -0.25%
31 | Fc1ccc([C@@H]2CCNC[C@H]2COc2ccc3c(c2)OCO3)cc1.O=C(O)/C=C\C(=O)O | 6.3% | 2.04% | -6.92%
32 | CC(C)c1cccc(C(C)C)c1O [PROPOFOL] | 12.14% | 2.62% | -1.51%
33 | COCCCOc1ccnc(C[S+]([O-])c2nc3ccccc3[nH]2)c1C (configuration not stated) [RABEPRAZOLE] | 14.6% | 5.74% | -21.21%
34 | Cn1c(=O)c2nc[nH]c2n(C)c1=O.O [THEOPHYLLINE] | 1.07% | 3.65% | 7.56%
35 | CCN(C(C)=O)c1cccc(-c2ccnc3c(C#N)cnn23)c1 [ZALEPLON] | 6.53% | -0.36% | -1.32%
36 | CCCN1C[C@H](CSC)C[C@@H]2c3cccc4[nH]cc(c34)C[C@H]21.CS(=O)(=O)O [PERGOLIDE MESYLATE] | 13.95% | 2.85% | -3.89%
37 | CN1CCN(C(=O)O[C@H]2c3nccnc3C(=O)N2c2ccc(Cl)cn2)CC1 [ESZOPICLONE] | -5.59% | 0.3% | 4.31%
38 | Cc1ccnc2c1NC(=O)c1cccnc1N2C1CC1 [NEVIRAPINE] | 10.08% | 2.39% | -2.57%
39 | Cc1ncc2n1-c1ccc(Cl)cc1C(c1ccccc1F)=NC2.Cl [MIDAZOLAM HYDROCHLORIDE] | 2.84% | 3.62% | -0.63%
40 | CN(C)CCC=C1c2ccccc2CCc2ccccc21.Cl [AMITRIPTYLINE HYDROCHLORIDE] | 11.13% | 3.15% | -4.46%
41 | CCCC(C)(COC(N)=O)COC(=O)NC(C)C (configuration not stated) [CARISOPRODOL] | 4.45% | 4.69% | 4.79%
42 | O=C(O)C(Cl)Cl [DICHLOROACETIC ACID] | 10.68% | 2.59% | -3.9%
43 | COc1ccc(C(CN(C)C)C2(O)CCCCC2)cc1.Cl (configuration not stated) [VENLAFAXINE HYDROCHLORIDE] | 15.76% | 3.64% | -9.68%
44 | C#C[C@]1(OC(C)=O)CC[C@H]2[C@@H]3CCC4=CC(=O)CC[C@@H]4[C@H]3CC[C@@]21C [NORETHINDRONE ACETATE] | -0.71% | 6.32% | -4.57%
45 | CC(C)NCC(O)c1ccc(O)c(O)c1.Cl (configuration not stated) [ISOPROTERENOL HYDROCHLORIDE] | 6.57% | 2.42% | 0.22%
46 | CN[C@@H]1C[C@@H](c2ccc(Cl)c(Cl)c2)c2ccccc21.Cl [INDATRALINE HYDROCHLORIDE] | -0.11% | 2.5% | -6.06%
47 | CN1[C@@H]2CC[C@H]1C[C@@H](OC(=O)c1c[nH]c3ccccc13)C2.Cl | 15.9% | 3.12% | -7.07%
48 | C[N+]1(CCC(C(N)=O)(c2ccccc2)c2ccccc2)CCCCC1.[Br-] [FENPIVERINIUM BROMIDE] | -3.21% | 3.32% | -1.41%
49 | Cl.Oc1ccc2c3c1OC1C(O)CC[C@@]4(O)[C@@H](C2)N(CC2CCC2)CC[C@]314 (some centres not stated) | 8.11% | 2.98% | -7.08%
50 | Cl.O[C@@H]1CCCC[C@H]1N1CCC(c2ccccc2)CC1 | 4.06% | 3.46% | -7.38%
51 | Cl.O.Oc1cc2c(cc1O)[C@H]1c3ccccc3CN[C@@H]1CC2 | 11.23% | 1.34% | -4.18%
52 | CCCCCNC(=N)N/N=C/c1c[nH]c2ccc(OC)cc12.O=C(O)/C=C\C(=O)O [TEGASEROD MALEATE] | 6.68% | 0.86% | -67.8%
53 | COc1ccc2[nH]cc(C3=CCNCC3)c2c1.COc1ccc2[nH]cc(C3=CCNCC3)c2c1.O=C(O)CCC(=O)O | 15.57% | 3.46% | -20.08%
54 | Cl.O=C1CC[C@@]2(O)[C@H]3Cc4ccc(O)c5c4[C@@]2(CCN3CC2CC2)[C@H]1O5 [NALTREXONE HYDROCHLORIDE] | 13% | 3.06% | 0.92%

Source: ChEMBL document CHEMBL4513141, “CO-ADD screening of NIH (USA) - Clinical Collection” (2021)
